# According to PubChem BioAssay AID1259415 (National Center for Advancing Translational Sciences (NCATS), 2018):
# Values joined by “and” are separate entries in the source; they are usually repeats but may differ in a detail not shown here. Equal entries are not always repeated. Out of some 410,000 compounds screened, about 18,000 (4.4%) were called active. Not shown: some 7% with an inconclusive outcome. For the sample, actives were picked, then their nearest neighbours and some compounds at random. Values without a mark were called inactive. No stated cut-off is given here; in the data, active means activity change below about -60%; inconclusive means no clear call, values can overlap the other calls; inactive means above about -39%.
# Test: qHTS Assay for inhibitors of the human cytomegalovirus (HCMV)
# Details: HFF cells, HCMV-luciferase reporter, 72 h; at 57.5 µM; stronger effect = lower value
# Method in brief: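 Cell-based, HFFs, 1000 cells/well, 16 h 37C; cpds in DMSO + HCMV-luc, MOI 1 PFU/cell; 72 h 37C; OneGlo luminescence after 5 min RT; norm. to buffer vs Salinomycin 10uM.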
# On the % scale 0 is the no-effect control and ±100 the full control effect.
row,SMILES,"activity change, negative = inhibition"
1,COc1ccc(OC)c(-c2csc(-c3c(N)c(C(=O)c4ccccc4)n4ccccc34)n2)c1,5.78%
2,O=S(=O)(NCCc1nnc2ccc(SCc3ccc(Cl)cc3Cl)nn12)c1ccccc1,5.81%
3,COc1cccc(NC(=O)C(=O)NCC(c2ccc3c(c2)OCO3)N2CCN(C)CC2)c1 (configuration not stated),44%
4,CN(c1ccccc1)S(=O)(=O)c1cccc(C(=O)NNC(=O)c2ccncc2)c1,-31.6%
5,N#Cc1cc([N+](=O)[O-])ccc1NCC1CCCO1 (configuration not stated),11.1%
6,COc1ccc(S(=O)(=O)Nc2cc(C)on2)cc1NC(C)=O,61.3%
7,COc1cccc(C(=O)c2sc3nc(-c4ccccc4)cc(C(F)(F)F)c3c2N)c1,7.18%
8,Cc1ccc(NC(=O)c2ccc(CSc3ncnc4nc[nH]c34)cc2)c(C)c1,-37%
9,COc1cc(NS(=O)(=O)c2ccc3ccccc3c2)c2ncccc2c1,-79.8% (active)
10,COc1cc(-c2nnn(CC(=O)NCc3ccccc3)n2)cc(OC)c1OC,5.2% and 12.4%
11,CN(Cc1cccnc1)C(=O)c1cc(COc2ccc3ncccc3c2)on1,-81.6% (active)
12,CC1CCN(C(=O)COC(=O)c2cc(=O)[nH]c3ccccc23)CC1,10.6%
13,Cn1c(=O)nc2n(-c3ccc(Br)cc3)c3cccc(Cl)c3cc-2c1=O,-1.09%
14,CN(Cc1ccccc1)C(=O)c1cc2c(=O)n(C)c3ccccc3c2s1,2.36%
15,Cc1ccc2nc(-c3ccc(Br)cc3)cn2c1,-89.7% (active)
16,O=C1CCC(=O)N1CCC(=O)N(C(=O)NC1CCCCC1)C1CCCCC1,14.3%
17,CC(=O)CC[C@@H](C)O[C@@H]1OC(C)[C@H](O)CC1O (some centres not stated),-66.6% (active)
18,Cc1ccc(CN2CCC(CNC(=O)c3cnn(-c4ccc(C)cc4)c3C3CCN(C(=O)OC(C)(C)C)CC3)CC2)cc1,0%
19,Cc1c(NS(=O)(=O)c2ccc(Cl)cc2)c(=O)n(-c2ccccc2)n1C,8.64%
20,FC(F)(F)c1cccc(-c2cnc3ccccc3n2)c1,32.3%
21,Cc1ccc2sc(N(Cc3cccnc3)C(=O)C3COc4ccccc4O3)nc2c1C (configuration not stated),0%
22,COc1ccccc1CNC(=O)CCn1c(=O)c2ccccc2n(CC(=O)Nc2ccc(Br)cc2F)c1=O,-12.3%

row,SMILES,"activity change, negative = inhibition"
1,Cc1ccc(N2CC(NC(=O)Cc3cccs3)CC2=O)cc1 (configuration not stated),76%
2,CCOc1ccc(CCNC(=O)COC(=O)CCS(=O)(=O)c2ccc(C)cc2)cc1OCC,55.9%
3,Cc1cc(C)c2sc(NC(=O)c3ccc(S(=O)(=O)N4CCCC4)cc3)nc2c1,1.97%
4,Cc1ccc(-n2c(/C=C/c3cccc(C(F)(F)F)c3)nc3ccccc3c2=O)cc1,-5.7%
5,COc1cc(C(CC(=O)NCCC(C)C)N2Cc3ccccc3C2=O)cc(OC)c1OC (configuration not stated),22.7%
6,COc1cc(C)ccc1OCCSc1nc2ccc(NC(=O)c3ccc(C)cc3)cc2s1,24.3%
7,COc1cc(C(=O)NCC(c2ccc(Cl)cc2)N2CCOCC2)cc(OC)c1OC (configuration not stated),3.59%
8,CCOc1ccc(-n2nc3ccc(NC(=O)c4ccc(OC)c(Cl)c4)cc3n2)cc1,1.85%
9,CCOC(=O)c1cc2c(=O)n3ccccc3nc2n(CCCOC)c1=NC(=O)C(C)Oc1ccccc1 (configuration not stated),-1.73%
10,COc1cccc(Cn2c(SCc3ccc(C(=O)N4CCC(C)CC4)cc3)nc3ccncc32)c1,-13.1%
11,CCCCCCCCCCCCC(NC(C)=O)(C(=O)OCC)C(=O)OCC,12.4%
12,Cc1ccc(Cl)cc1N(C)C(=O)Cn1nc(Cc2cccnc2)c2ccccc2c1=O,-61.7% (active)
13,O=C(Nc1ccccc1N1CCCCC1)c1ccc2nccnc2c1,-62.2% (active)
14,CCC(C)NC(=O)c1nn(C)c(=O)c2ccccc12 (configuration not stated),29.9%
15,Cc1ccccc1CSc1nc(-c2ccccc2)nc2c1Cc1c(CO)cnc(C)c1O2,8.94%
16,Cc1nc(SCCOc2ccc(Cl)cc2)[nH]c(=O)c1Cc1ccccc1,-7.29%
17,Cc1ccc(OCCC(=O)Nc2ccc(S(=O)(=O)Nc3nccs3)cc2)cc1,-11.9%
18,CCOC(=O)C(=Cc1ccccc1OC)C(=O)OCC,-65.2% (active)
19,CC(C)(C)OC(=O)C[C@@H]1C/C=C\C[C@@H](CC(=O)N[C@H](CO)Cc2ccccc2)C(=O)NC[C@@H](c2ccccc2)OC1=O,-6.88%
20,CCN1/C(=C/C(=S)Nc2ccccc2)Sc2ccccc21,-90.8% (active)
21,Cn1cc([N+](=O)[O-])c(C(=O)Nc2ccc3c(c2)OCCO3)n1,-91% (active)
22,COc1ccc(CNc2c(CO)cnc3c2cnn3C)cc1,-66.6% (active)

row,SMILES,"activity change, negative = inhibition"
1,CCCCC12CN3CC(C)(CN(C1)C3c1ccc(O)c(OC)c1)C2=O (configuration not stated),4.32%
2,CC(NC(=O)Nc1cccc([N+](=O)[O-])c1)c1ccc2c(c1)OCO2 (configuration not stated),-64.3% (active)
3,COc1cccc(C(O)c2nc(-c3ccc(C)c(C)c3)cs2)c1 (configuration not stated),-60.7% (active)
4,O=C1CCCN1CCCNC(=S)Nc1ccc(F)c(Cl)c1,-22.1%
5,CCOc1ccc(C(=O)N2CCN(CCc3ccccn3)CC2)cc1,7.37%
6,CCCCOc1ccc(CSC(=N)N)cc1[N+](=O)[O-],-63.8% (active)
7,COC(=O)c1ccc(Cn2c(SCC(=O)N(C)c3ccccc3)nc3ccccc32)cc1,-6.59%
8,COc1ccc(CNC(=O)Cc2coc3ccc(C(C)C)cc23)cc1,-6.28%
9,COc1ccc(CNC(=O)Cn2nnc(-c3ccc(S(C)(=O)=O)cc3)n2)cc1,21.5%
10,CCOC(=O)C1=C(c2ccccc2)N=C2SCC(=O)N2C1c1ccc(O)c(OC)c1 (configuration not stated),9.04%
11,Cc1ccc(OCC(=O)Nc2ccc(C(=O)O)cc2NC(=O)COc2ccc(C)c(C)c2)cc1C,-98.3% (active)
12,Cc1no[n+]([O-])c1COc1ccccc1/C=C1\NC(=S)NC1=O,-83.4% (active)
13,CCN(CCCNC(=O)c1ccc(Sc2ccc(C)cc2)c(NC(C)=O)c1)c1cccc(C)c1,-13.8%
14,O=C(NCc1ccc(F)cc1)c1ccc2nc(N3CCCCC3)sc2c1,65.5%
15,CCCNC(=O)C1CCC(Cn2c(=O)c3sccc3n(Cc3ccccc3F)c2=O)CC1 (configuration not stated),1.25%
16,Cc1ccc(C)c(-n2nnnc2SCC(=O)c2c(N)n(C)c(=O)n(C)c2=O)c1,-19.3%
17,Cn1nnnc1SCC(=O)Nc1cccc(S(=O)(=O)N2CCCCC2)c1,-105% (active)
18,O=c1[nH]c2cc(Br)ccc2n2cccc12,-16.7%
19,COCCNC(=O)CSc1c(C)cnc2c1c(=O)n(C)c(=O)n2C,8.83%
20,Cc1cccc(N2CCN(C(=O)c3oc(=O)c4ccccc4c3-c3ccccc3)CC2)c1C,4.74%
21,CCOc1ccc(C(CC(=O)O)NC(=O)COc2ccccc2)cc1 (configuration not stated),36.3%
22,c1ccc2c(c1)C(=NC1CCCCC1)NC2=NC1CCCCC1,-38.8%

row,SMILES,"activity change, negative = inhibition"
1,O=C(NCCCN1CCN(c2cccc(Cl)c2)CC1)c1nnc(Cc2ccc(F)cc2Cl)o1,-14.1%
2,Cc1ccc(OCC(=O)Nc2ccc(OCc3cc(=O)n4c(C)csc4n3)cc2)cc1C,18.3%
3,CC(NC(=O)CCc1cn(Cc2ccccc2Cl)c2ccccc12)c1ccccc1 (configuration not stated),-11.3%
4,CC(=O)NC(Cc1ccc(F)c(F)c1)C(=O)NC1CCN(c2nnnn2-c2ccccc2)CC1 (configuration not stated),-16%
5,CCn1c(SCC(=O)NC2CC2)nnc1-c1ccccn1,-72.6% (active)
6,O[C@H]1C[C@H](c2ccc(Cl)cc2)N(Cc2cccs2)C[C@@H]1n1cc(C2CC2)nn1,15%
7,COc1ccc(-c2nc(Cn3c(=O)cc(C)c4c(C)nn(-c5ccccc5)c43)c(C)o2)c(OC)c1,-2.37%
8,O=C(Nc1ccc(OC(F)(F)F)cc1)c1ccc2c(c1)no[n+]2[O-],-88.8% (active)
9,COc1ccc(N(CC(=O)N/N=C/c2cccs2)S(=O)(=O)c2ccc(OC)c(OC)c2)cc1,3.94%
10,CCC(=O)Nc1ccc2nc(SCC(=O)N3CCc4ccccc43)sc2c1,29.6%
11,COc1ccc(Cl)cc1NC(=O)CN(C)C(=O)c1cc(-c2cccs2)nn1-c1ccccc1,-21.5%
12,Cc1nc(=O)c(-c2ccccc2)c(C)n1-c1ccc(Br)cc1,-37%
13,O=C(CSc1ncnc2scc(-c3ccccc3)c12)NCc1ccc2c(c1)OCO2,-73.8% (active)
14,CCOC(=O)CNC(=O)/C=C/c1c(Cl)cccc1Cl,-12.3%
15,CCOc1ccccc1C(=O)NC1(C(F)(F)F)C(=O)Nc2c1c(=O)[nH]c(=O)n2-c1ccc(F)cc1 (configuration not stated),-8.54%
16,[O-][N+]12CCCCC1CCCC2CO (configuration not stated),-29%
17,CC(C)CCC(C)NC(=O)c1ccc2nccnc2c1 (configuration not stated),43%
18,CCOC(=O)c1c(-c2ccc(OC)cc2)oc2ccc(OCc3ccc(C(=O)OC)cc3)cc12,-6.67%
19,CCSc1nsc(NC(=O)Nc2cccc(C(C)=O)c2)n1,-74.9% (active)
20,O=c1o[nH]c(-c2ccccc2)c1N=Nc1c(F)cccc1Cl,-12.9%
21,Cc1ccc(CNC(=O)CCC(=O)N2Cc3ccccc3Oc3ncccc32)cc1,-2.66%
